HTT aggregate = reduces HttQ103-GFP aggregates in PC12 cells | PC12 HttQ103-GFP aggregates, Acumen cytometry, 40 h | Potency, µM (doses to about 46.1 µM), for inactives: top-dose activity change, negative = inhibition, hits mostly inhibitors | hit rate 1.1% among 220,000 | AID 1688; active = well fitted curve in the direction sought with a large enough effect; inconclusive = small, poorly fitted or top-dose-only effect, or another doubt; inactive = no such curve, though single readings can be large; an effect the other way counts as inactive or inconclusive; also: % is scaled to controls: 0 for no effect and ±100 for the full control effect; nearly all actives have a fitted effect of over 60% in size
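PC12/HTTQ103-GFP, ecdysone-inducible; teb 100 nM; cpd qHTS titration; GFP aggregates read on laser cytometer, Ex 488/Em 500-530 nm.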
HTT ATP protect = protects HTT-Q103 PC12 cells, measured by ATP; PC12 HTT-Q103 induced, cytoprotection, ATP luminescence, 40 h; Potency, µM (doses to about 56.4 µM), for the others: cytoprotection (ATP increase), most hits filed as activators; hit rate 0.14% among 230,000; active = well fitted curve in the direction sought with a large enough effect; inconclusive = small, poorly fitted or top-dose-only effect, or another doubt; inactive = no such curve, though single readings can be large; an effect the other way counts as inactive or inconclusive; also: % of control where 0% means no effect; nearly all actives have a fitted effect of over 45% in size
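Stable PC12 Q103-GFP cells in serum-supplemented, phenol red-free DMEM; induction by tebufenozide at 100 nM final; compound dose series; cell viability quantified luminescently from ATP.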
LMNA splice mod = modulators of lamin A splicing; HeLa LMNA splicing GFP/RFP minigene ratio, 48 h; Potency, µM (series often up to 46.1 µM), for the others: top-dose ratio change, negative = inhibition, usual class: inhibitors; hit rate 0.01% among 200,000; AID 1487; active = well fitted inhibition curve with a large enough effect in the signal ratio, with a control signal flat, not every such curve was filed as active; inconclusive = small, poorly fitted or top-dose-only effect, or effect the other way, or a change in a side signal; the % refers to the signal ratio; also: % is scaled to controls: 0 for no effect and ±100 for the full control effect
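S3 HeLa cells stably expressing lamin A-EGFP splicing minigene plus DsRed2, 600 cells/well, 48 h compound exposure at 37C. Laser-scanning cytometry; analysed as GFP (500-530 nm)/RFP (575-640 nm) total intensity ratio; 0.5% DMSO vehicle.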
ALDH1A1 inh = blocks purified human ALDH1A1 activity; P00352; Purified ALDH1A1, NADH fluorescence, propionaldehyde substrate; Potency, µM (highest dose often 75.3 µM), for the others: at the top dose activity, negative = inhibition, actives largely listed as inhibitors; hit rate 7.3% among 220,000; AID 1030;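 also: plate controls were no enzyme wells and a reference inhibitor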
HPGD inh = HPGD (human) dehydrogenase inhibition | AID 894 | purified HPGD, NADH fluorescence kinetic, PGE2 substrate | Potency, µM, for inactives: at the highest dose activity change, negative = inhibition, hits mostly inhibitors | P15428 | hit rate 4.3% among 150,000; also: % is scaled to controls: 0 for no effect and ±100 for the full control effect
Target sequence (P15428 whole entry, looked up): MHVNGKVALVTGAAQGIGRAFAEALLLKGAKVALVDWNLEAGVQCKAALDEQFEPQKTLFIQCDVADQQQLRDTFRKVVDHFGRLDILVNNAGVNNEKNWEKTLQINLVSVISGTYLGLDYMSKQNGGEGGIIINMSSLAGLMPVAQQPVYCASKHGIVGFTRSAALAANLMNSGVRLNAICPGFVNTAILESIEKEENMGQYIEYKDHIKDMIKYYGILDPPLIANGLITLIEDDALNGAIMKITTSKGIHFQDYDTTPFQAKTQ
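20 nM HPGD preincubated 15 min at room temperature with compound in 50 mM Tris-HCl pH 8, 0.01% Tween 20. Started with 1 mM NAD+ and 30 uM prostaglandin E2; NADH fluorescence (360/450 nm) read 5 times over 30-s intervals, last minus first.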
An asterisk follows results filed as active; ? = inconclusive; . = no result given; [ ] = another dose, or the depositor's remark. Sampled rows, rich in hits. Any-hit rate of the full collection: about 8.8%. Unless noted, calls follow the shape of the dose curve; as a rule, active = well fitted inhibition curve with a large enough effect (not every such curve was filed as active); inconclusive = small, poorly fitted or top-dose-only effect, or another doubt; inactive = no such curve, though single readings can be large or run the other way. Potency is read from the fitted curve at half-maximal effect.

SMILES	HTT aggregate	HTT ATP protect	LMNA splice mod	ALDH1A1 inh	HPGD inh
O=C(CSc1n[nH]c(-c2ccccc2)n1)c1ccc(O)c(O)c1	-11%	23%[10 µM]	?	-2%	3.5µM*
C[C@@H]1O[C@@H](O)[C@@H](O)[C@H](O)[C@H]1O	.	4%[10 µM]	.	30%[13.5 µM]	-3%
O=C(CCS(=O)(=O)c1cccc2nonc12)N1CC(=O)N(CCc2ccccc2)C(=O)C1	7%	19%	7%	28µM*	1%
COc1ccccc1CC(NC(C)=O)C(=O)NC1CCN(c2nnnn2-c2ccccc2)CC1 (stereo unspecified)	-11%	-2%[10 µM]	-4%	5.6µM*	-12%
CC(C)C1C(=O)Nc2ccc(S(=O)(=O)NCc3ccc(Cl)cc3)cc21 (stereo unspecified)	.	.	8%[46 µM]	.	.
CCN(CC)C(=O)CSc1nnc2[nH]c(=O)cc(C)n12	.	.	19%[46 µM]	.	.
Cc1cn(C)c(CC(=O)Nc2cccc(Cl)c2C)c1C(=O)O	.	.	4%[46 µM]	.	.
C(=C\CSc1nnnn1-c1ccccc1)/CSc1nnnn1-c1ccccc1	5%	4%	?	0.1µM*	?
COc1ccc(NC(=S)Nc2ncccc2C)cc1OC	6%	.	?	25µM*	.
O=CN(Cc1ccco1)C1(C(=O)NC2CCCCC2)CCCCC1	3%	8%[10 µM]	0%	14µM*	3%
N#Cc1nc(COc2ccccc2F)oc1NCc1ccc(F)cc1	0%	-11%	6%	?	20µM*
Cc1cc(S(=O)(=O)Nc2nc(CN3CCOCC3)nc3sc4c(c23)CCCC4)ccc1F	-17%	-13%[10 µM]	-5%	14µM*	-8%
Cc1cc(C)n(CCc2nc(-c3ccco3)cs2)n1	7%	-5%	6%	7.1µM*	?
O=C(c1ccco1)N1CCC2(CCN(Cc3ccccc3)CC2)CC1	.	13%	.	18µM*	1%
Cn1c(SCC(=O)c2ccccc2)nnc1-c1cnccn1	16%	-11%	-8%	20µM*	-21%
O=C(CN(Cc1ccccc1)S(=O)(=O)c1ccccc1)N/N=C/c1ccccc1[N+](=O)[O-]	1%	-16%	-13%	11µM*	-1%
Cc1nc(-c2ccc(S(=O)(=O)Nc3ccc(C#N)cc3)cc2)co1	.	.	7%[46 µM]	.	.
O=C(NC1CCCCC1)c1ccc(NS(=O)(=O)c2cccc3cccnc23)cc1	-15%[9.22 µM]	-27%[10 µM]	.	7.9µM*	.
CCCOc1ccc2ccccc2c1/C=N/n1cnnc1	-14%	13%[1.9 µM]	-5%	5%	-12%
COCCn1c(SCC(=O)c2ccc3c(c2)OCCO3)nnc1-c1ccoc1C	?	-24%[10 µM]	?	20µM*	-23%
O=C(Nc1ccc([N+](=O)[O-])cc1)Nc1ccc(N2CCOCC2)c2nonc12	0%	-24%	.	-15%	.
C[C@@](N)(/C=C\c1ccccc1)C(=O)O	.	-13%[10 µM]	.	11%[13.5 µM]	-6%
COc1cccc(OC)c1OCCCOc1ccc(C)cc1Br	5%	21%[10 µM]	?	2%	22µM*
COc1ccc(C(=O)CSc2ccc(-c3ccco3)nn2)cc1	-7%	-4%[10 µM]	-8%	22µM*	-17%
CCC(=O)Oc1ccc(C(=O)Nc2ccc3c(c2)OCO3)cc1	9%[9.22 µM]	-167%	.	?	.
SMILES	HTT aggregate	HTT ATP protect	LMNA splice mod	ALDH1A1 inh	HPGD inh
O=S(=O)(Nc1nc2c(s1)CCCC2)c1ccc(F)cc1	?	22%	-14%	?	-1%
COC(=O)[C@@H](NC(=O)O[C@@H]1C(=O)c2ccc(OC)cc2O[C@H]1c1ccc2c(c1)OCO2)C(C)C	.	1%	.	6%	-9%
Cc1ccccc1C(=O)Nc1cccc(C(=O)OCc2cc(=O)n3ccsc3n2)c1	.	.	1%[46 µM]	.	.
COc1cccc(NC(=S)/C(=C(\[O-])c2cc(C)n(-c3ccccc3F)c2C)[n+]2ccc(N(C)C)cc2)c1	13µM*	-78%	.	?	.
O=C(CCCC(=O)OCC(=O)c1cccs1)Nc1ccc(Oc2ccccc2)cc1	15%	-62%	6%	?	-26%
CN1CCc2c(cc(O)c(O)c2Cl)[C@H](c2cccc(Cl)c2)C1	.	-1%[1.9 µM]	.	.	.
Cc1ccc(S(=O)(=O)Cn2nnnc2C(C(C)C)N2CCSCC2)cc1 (stereo unspecified)	-14%	8%	10%	-4%	-12%
COc1cc(NC(=O)COC(=O)/C=C/c2c(C)nn(-c3ccc(F)cc3)c2Cl)cc(OC)c1	2%	27%[10 µM]	-12%	-4%	-22%

Screening results from PubChem.
